# Laboratory results published in ChEMBL document CHEMBL4513146, “CO-ADD screening of Karazin Kharkiv National University (Ukraine) compounds”.
# The campaign covered roughly 23,000 compounds. About 30 (0.1%) showed an effect of 50% or more. The sample holds strong results, similar compounds and a random draw of the others, so the mix is not that of the screen. Results with a measured potency or affinity are listed apart.
# System: Pseudomonas aeruginosa
# Settings: Concentration 32 ug.mL-1;; ASSAY_TEST Inhibition of Bacterial Growth; detection method Absorption (OD600); MEDIA CAMHB; plate type 384well; NBS; CORNING #3640; time 18 hr
row,SMILES,Inhibition [%]
1,COc1ccc(-c2cc3c4nn(CC(=O)Nc5ccc(F)cc5)c(=O)n4ccn3n2)cc1,-1.39
2,O=C(CSc1nnc2c(=O)n(Cc3ccc(F)cc3)ccn12)NC1CCCC1,8.47
3,Cc1ccc(Oc2nccn3c(=O)n(CC(=O)Nc4ccc(Cl)cc4F)nc23)cc1,0.79
4,Cc1cccc(N(Cc2ccc(F)cc2)S(=O)(=O)c2cccn3c(C)nnc23)c1,11.57
5,COc1cccc(CSc2nnc3c(=O)n(-c4ccc(Br)cc4)ccn23)c1,16.71
6,Cc1ccccc1Oc1nccn2c(=O)n(CC(=O)Nc3ccc(Cl)c(Cl)c3)nc12,3.97
7,O=C(Cn1nc2c(Sc3ccccc3)nccn2c1=O)Nc1ccc(Br)cc1F,11.79
8,COc1ccc(CNC(=O)CCc2nnc3c4cc(-c5ccc(Cl)cc5)nn4ccn23)cc1OC,9.37
9,O=C(Cn1nc2c(Sc3ccccc3)nccn2c1=O)Nc1ccc2c(c1)OCCO2,17.83
